PubChem BioAssay (NCI)
About 83,000 compounds went through this panel and 20% of them were active in at least one assay; those are over-represented in the sample as a whole.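 Testing used 96-well plates and a 48-hour single-concentration exposure. Example: -40 means 40% of the starting cells died.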 Active and inactive are the calls of the source. The calls were made as follows: active = growth percent below 10; inactive = the rest.

system: NCI-H460 lung; assay: NCI-60 one-dose screen, 48 h (100 = growth as untreated, 0 = no growth, -100 = all killed); settings: 10 µM unless noted

Structure (SMILES)	growth
CCN(CC)CCOc1ccc(/C(=C(\C)Cc2ccc(OC)cc2)c2ccc(OC(=O)NCc3ccccc3)cc2)cc1	1.28% (active)
C=C1C(=O)O[C@H]2[C@H]1CC/C(COC(=O)NCc1ccc(Cn3c(=O)sn(-c4ccc(I)cc4)c3=O)cc1)=C\CC[C@@]1(C)O[C@@H]21	91.9% (inactive)
O=c1oc2ccccc2cc1-c1nn(-c2ccccc2)cc1-c1nn[nH]n1	105% (inactive)
O=c1oc2c(cc1-c1ccccc1)c(=O)[nH]c1ccccc12	105% (inactive)
CC1=C(Cl)C(=O)c2cc(C)ccc2C1=O	115% (inactive)

system: HOP-92 NSCLC; assay: as above; settings: 10 µM unless noted

Structure (SMILES)	growth
O=c1oc2c(cnc3ccccc32)cc1-c1cccc(Cl)c1	81.7% (inactive)
CCOC(=O)c1c(C)nc2c(c1N)C(=O)C(=O)N2Cc1ccc(OC)cc1	39.6% (inactive)
CCNC(=O)N1CCc2c(Br)c3c(c(OC)c2C1Cc1ccc(OC)cc1)OCO3 (centres undefined)	40.6% (inactive)
COc1cc2c(c(OC)c1OC)CCC(c1cccc(C(=O)Nc3ccc(Br)cc3)c1)O2 (centres undefined)	17% (inactive)
OC1CSSC1Cn1cnc2c(Nc3ccc(OCc4cccc(F)c4)c(Cl)c3)ncnc21 (centres undefined)	139% (inactive)
Cc1ccc(OCCOCCOCCOc2ccc(C)n(O)c2=S)c(=S)n1O	81.1% (inactive)
C=CN(C(=O)N1CCN(c2cc3c(cc2F)c(=O)c(C(=O)O)cn3C2CC2)CC1)c1nc(-c2ccc(Cl)cc2)cs1	60.1% (inactive)
C#CCOc1cccc(Nc2ncnc3cc(NC(=O)CCl)ccc23)c1	-76.9% (active)
Cc1nc2ccccc2c(/C=C/c2ccc(F)cc2)c1C(=O)/C=C/c1ccccc1	50.6% (inactive)
